# Shown is part of a subset that was picked to be rich in hits.
# DUX4 txn inh – blocks DUX4-driven transcriptional activation; AID 1224904; 293T-iDUX4 ZSCAN4-Gaussia luciferase reporter, 24 h; stronger effect = lower value; activity change, negative = inhibition, % (no concentration beside the values); actives 0.8% (n = 37,000);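 active = mean inhibition of at least 10% in the main channel, exceeding the control channel by a set limit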;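 note: 0% = median of neutral control wells and -100% = median of positive control wells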
# * hit, by the source's call.
SMILES,DUX4 txn inh
CC(=O)N1[C@@H]2Cn3c(ccc(-c4cccc(C(=O)N(C)C)c4)c3=O)[C@H]1[C@@H](C(=O)O)[C@@H]2CO,-4.9
O=C(Cc1ccncc1)N1CCCCN2[C@H](CO)[C@@H](c3ccc(-c4ccncc4)cc3)[C@H]2C1,15.7
C[C@H](CO)N1C[C@H](C)[C@H](CN(C)C(=O)Oc2cccc3ccccc23)OCc2cn(nn2)CCCC1=O,0.0
O=C(Cc1ccccc1)N1CCCCN2[C@H](CO)[C@@H](c3ccc(C#CC4(O)CCCC4)cc3)[C@@H]2C1,-4.7
O=C(Cc1ccncc1)N1CCCCN2[C@H](CO)[C@H](c3ccc(C#Cc4ccccc4F)cc3)[C@@H]2C1,-38.5*

# Assay outcomes (PubChem BioAssay)
